High-throughput results from PubChem.
Rows were chosen to be rich in hits. Some 2.6% of all compounds tested hit in one or more screens of this group.
IDE inh = human IDE inhibitors in live cells, primary screen, fluorescence polarization, HEK cells, FAbetaB substrate; Insulin-degrading enzyme (Homo sapiens), P14735; FAbetaB cleavage; inhibition, % at 5.59 µM; 0.41% of 320,000 active; AID 434962, 2010;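 active = percent inhibition above the average of all tested compounds plus 3 SD, set per screening campaign, cut at about 16% in these data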;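 note: IDE supplied by intact live HEK cells; FP after avidin binding of uncleaved biotin substrate so inhibition keeps polarization high; 0% = DMSO wells and 100% = 60 µM reference IDE inhibitor Ii1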
Target sequence (P14735 whole entry, looked up): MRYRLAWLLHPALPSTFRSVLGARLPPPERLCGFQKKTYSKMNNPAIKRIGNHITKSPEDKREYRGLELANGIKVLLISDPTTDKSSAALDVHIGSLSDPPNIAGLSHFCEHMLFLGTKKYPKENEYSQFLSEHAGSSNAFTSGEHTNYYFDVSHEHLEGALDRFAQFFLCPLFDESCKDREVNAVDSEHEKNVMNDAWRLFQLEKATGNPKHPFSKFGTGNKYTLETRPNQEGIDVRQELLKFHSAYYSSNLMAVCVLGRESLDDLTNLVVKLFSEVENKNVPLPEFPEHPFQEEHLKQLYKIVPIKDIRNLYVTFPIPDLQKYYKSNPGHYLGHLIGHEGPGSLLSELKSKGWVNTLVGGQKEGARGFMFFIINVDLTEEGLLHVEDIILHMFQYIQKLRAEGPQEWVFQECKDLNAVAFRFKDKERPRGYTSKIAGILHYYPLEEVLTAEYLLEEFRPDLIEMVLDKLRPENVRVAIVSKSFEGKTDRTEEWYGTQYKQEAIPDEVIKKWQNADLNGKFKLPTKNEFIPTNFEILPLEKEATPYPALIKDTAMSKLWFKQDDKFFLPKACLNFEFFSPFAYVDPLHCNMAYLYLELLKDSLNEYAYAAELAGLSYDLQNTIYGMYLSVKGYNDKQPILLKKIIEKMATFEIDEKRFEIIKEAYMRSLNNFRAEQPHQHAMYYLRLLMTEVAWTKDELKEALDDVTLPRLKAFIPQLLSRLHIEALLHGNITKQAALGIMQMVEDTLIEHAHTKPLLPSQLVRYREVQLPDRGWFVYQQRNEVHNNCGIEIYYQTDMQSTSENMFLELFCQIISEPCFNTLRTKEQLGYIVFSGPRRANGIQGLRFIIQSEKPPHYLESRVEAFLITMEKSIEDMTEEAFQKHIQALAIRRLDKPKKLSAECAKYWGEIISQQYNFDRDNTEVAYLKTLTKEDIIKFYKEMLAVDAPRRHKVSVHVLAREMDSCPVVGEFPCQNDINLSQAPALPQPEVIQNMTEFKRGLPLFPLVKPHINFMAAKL
IDE cell activ = human IDE activators in live cells, primary screen, fluorescence polarization, HEK cells, FAbeta-B substrate | Insulin-degrading enzyme (Homo sapiens), P14735 | FAbeta-B cleavage; 0% vehicle, 100% cell-free pure enzyme wells | activation, % at 5.96 µM | 0.073% of 340,000 active | AID 493087, 2011;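 active = activation above the mean of all tested compounds plus 3 SD, set per screening campaign, cut at about 17% in these data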
TPT1 inh = Candida albicans TPT1 enzyme inhibitors, primary screen, biochemical, fluorescence polarization | inhibition, % at 5 µM | 0.81% of 300,000 active | recombinant caTPT1, FP RNA substrate dephosphorylation;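 active = inhibition above the mean of all tested compounds plus 3 SD, set per screening campaign, cut at about 24% in these data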;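 note: plate controls were DMSO alone for no effect and ferristatin control at 100 nM for full effect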
CRFBP-R2 block = antagonists of CRF-BP/CRF-R2 complex, primary screen, cell-based, HEK293, calcium dye fluorescence, uHTS; AID 588475, 2011; CRF-induced calcium fluorescence; 0.59% of 350,000 active; inhibition, % at 11.8 µM;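 active = inhibition of the ligand-induced calcium signal above about 50% at the single tested concentration, limit read from the data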
Myeloid diff 2 = induction of myeloid progenitor differentiation, primary screen, cell-based, flow cytometry, MLPCN library. ER-HoxA9 myeloid progenitors, lysozyme-GFP differentiation. calls only at 10 µM. 1% of 360,000 active. AID 624256, 2012;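 active = normalized GFP-positive differentiation at or above the plate's own cutoff, the solvent-only control mean plus 3 SD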;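 note: cells exposed to compound for four days before flow analysis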
CRFR2-BP ag = agonists of CRF-BP/CRF-R2 complex, primary screen, cell-based, HEK293, calcium dye fluorescence, uHTS; calcium dye fluorescence (FLIPR); percent of saturating CRF peptide response; activation, % at 13.2 µM; 0.46% of 350,000 active; AID 588473, 2011;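 active = activation of at least 50%, plus an integration ratio under a set limit after plate pattern correction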;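 note: plate controls were neutral control wells without compound for no effect and CRF at EC100 for full effect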
TPT1 inh confirm = Candida albicans TPT1 inhibitors, confirmation, biochemical, fluorescence polarization, triplicate; recombinant caTPT1, RNase T1 coupled; 74% of 2,400 active; inhibition, % at 5 µM; shares compounds with TPT1 inh;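 active = inhibition above the primary screen limit, the mean inhibition of all tested compounds plus 3 SD, cut at about 25% in these data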
RNase T1 counter = RNase T1 inhibitors, counter-screen for TPT1 inhibitor project, biochemical, fluorescence polarization; 83% of 2,400 active; AID 2153, 2009; RNase T1 cleavage, 1536-well; shares compounds with TPT1 inh; inhibition, % at 5 µM;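 active = inhibition above the solvent-only control well mean plus 3 SD, limit set per screening run, cut at about 23% in these data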;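 note: plate controls were DMSO wells with enzyme for no effect and wells without RNase T1 for full effect; inhibitors block cleavage so intact labeled substrate keeps polarization high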
The depositor's hits bear a star; i = inactive; ? = inconclusive; nt = not tested or not shown; + = active, no number.

SMILES | IDE inh | IDE cell activ | TPT1 inh | CRFBP-R2 block | Myeloid diff 2 | CRFR2-BP ag | TPT1 inh confirm | RNase T1 counter
O=C(NCc1ccc(F)cc1F)[C@@H]1CCCN1C(=O)[C@@H]1CCCN1C(=O)c1ccc(Cl)cc1 | nt | nt | nt | nt | i | nt | nt | nt
CCCc1cc(-n2ccnc2)n2c(nc3ccccc32)c1C#N | 1 | -10 | 118* | -14 | i | 13 | 102* | 104*
N#C/C(=C\c1ccc([N+](=O)[O-])o1)C(=O)Nc1ccc(F)cc1 | 12 | -10 | 39* | -29 | ? | 10 | 42* | 55*
COC(=O)c1ccc(C2C(C(=O)c3cc4ccccc4o3)=C(O)C(=O)N2c2cc(C)on2)cc1 (stereo not given) | 2 | -1 | 44* | 6 | i | 31 | 16 | 26*
Cc1ccc(N2C(=O)c3cccc4c(C(=O)O)ccc(c34)C2=O)cc1 | 3 | nt | 0 | nt | nt | nt | nt | nt
N=C1/C(=C\c2ccc(SCc3ccccc3)o2)C(=O)N=C2SC(CC(=O)N3CCOCC3)=NN12 | 6 | -5 | 27* | 16 | i | 1 | 28* | 39*
CC1CCCN(C(=O)COC(=O)COc2ccc(C#N)cc2)C1 (stereo not given) | -4 | 2 | nt | 3 | i | -1 | nt | nt
Cc1cc(C)n(CC(O)Cn2c(C)c(C)c3ccccc32)n1 (stereo not given) | 11 | -2 | 46* | 22 | + | -4 | 5 | 10
CCOc1ccc(C2C(C#N)=C(N)SC(N)=C2C#N)cc1OC | 20* | nt | 115* | nt | nt | nt | 39* | 56*
CC[C@]12c3[nH]c4ccccc4c3CCN1C(=O)C(CC(=O)NCCc1ccccn1)C[C@@H]2C(=O)N1CCN(C(=O)C2CC2)CC1 (stereo not given in full) | 1 | 1 | nt | 5 | i | -2 | nt | nt
O=c1nc(/C=C/c2cccn2-c2ccc([N+](=O)[O-])cc2)cc(C(F)(F)F)[nH]1 | 1 | 6 | 84* | 6 | i | 5 | 47* | 66*
C=C(C)c1cccc(C(C)(C)NC(=O)NNC(=O)c2ccccc2O)c1 | 6 | 2 | 7 | -8 | i | 3 | nt | nt
COc1cc(/C=C(\C#N)c2nc(-c3cc4ccccc4oc3=O)cs2)ccc1O | 0 | -3 | 38* | -26 | + | 6 | 52* | 58*
Cc1ccc(S(=O)(=O)Nc2ccc(O)c3ccccc23)c(C)c1 | nt | 0 | nt | 3 | i | -4 | nt | nt
O=C1C(Cc2ccccc2)S/C(=N/N=C/c2ccco2)N1c1ccccc1 (stereo not given) | 3 | 6 | 2 | 9 | i | 2 | nt | nt
Cc1cc(C)cc(Nc2ccc(C(=O)O)cc2N)c1 | 7 | 8 | 29* | 13 | i | 0 | 7 | 10
CCC1(c2ccc(Cl)cc2)NC(=O)N(Cc2ccc(C(=O)OC)cc2)C1=O (stereo not given) | 7 | -3 | -2 | -45 | i | 8 | nt | nt
COc1ccc(/C=N/Nc2ccc(C(F)(F)F)cc2[N+](=O)[O-])cc1 | -2 | 6 | 62* | -8 | i | -1 | 7 | 12
Cc1ccc(C2(C)NC(=O)N(CC(=O)N3CCN(C(=O)c4cccs4)CC3)C2=O)cc1 (stereo not given) | 1 | 5 | nt | 0 | i | 1 | nt | nt
CCCC(NC(=O)c1c(C)noc1C)C12CC3CC(CC(C3)C1)C2 (stereo not given) | 3 | 2 | 81* | -4 | i | -1 | 25* | 35*
Cc1ccc(N2CCN(S(=O)(=O)c3ccc4oc(=O)ccc4c3)CC2)cc1Cl | 1 | 4 | 4 | -1 | i | 0 | nt | nt
Cc1ccnc(N/C=C(\C#N)c2nc(-c3cccc(Br)c3)cs2)c1 | 8 | -34 | 30* | -250 | + | 237* | 26* | 40*
COc1ccc2c(c1)CC/C(=C\Nc1ccc3c(c1)OCO3)C2=O | 2 | -4 | 65* | -23 | i | 5 | 74* | 87*
O=C(O)CCCn1c(O)c(C=C2N=c3ccccc3=N2)sc1=S | -5 | 6 | 4 | 11 | i | 1 | nt | nt
Nc1c(C(=O)O)sc2nc(-c3ccccc3)cc(-c3ccc(F)cc3)c12 | 0 | -2 | 29* | -5 | + | 3 | 27* | 38*
SMILES | IDE inh | IDE cell activ | TPT1 inh | CRFBP-R2 block | Myeloid diff 2 | CRFR2-BP ag | TPT1 inh confirm | RNase T1 counter
O=C(Nc1ccccc1C(F)(F)F)c1ccc2nccnc2c1 | 3 | 2 | 39* | 0 | i | 0 | 7 | 11
O=C(/C=C/c1cccs1)c1cc(Cl)ccc1O | 0 | -4 | -1 | -20 | i | -1 | nt | nt
COC(=O)c1c(-c2cccnc2)csc1NC(=O)c1ccc2c(c1)OCO2 | -3 | 2 | 21 | -1 | i | 0 | nt | nt
CCOC(=O)N1CCc2c(sc(N)c2C#N)C1 | 16 | nt | -1 | 1 | nt | 1 | nt | nt
Nc1c(C(=O)N/N=C/c2ccccc2Cl)oc2nc(-c3ccccc3)cc(-c3ccco3)c12 | 12 | nt | 72* | -14 | i | 8 | 92* | 95*
CCOC(=O)NC(=O)/C(C#N)=C/c1ccc(N(C)C)cc1 | 2 | nt | 99* | -35 | i | 43 | 115* | 125*
CC1CCN(S(=O)(=O)c2cnc[nH]2)CC1 | 5 | 6 | 0 | -14 | i | 0 | nt | nt
N#Cc1c(NC(=S)NC(=O)c2ccccc2)sc2c1CCCC2 | 10 | -7 | 3 | -60 | i | 2 | nt | nt
COc1ccc(C(=O)c2sc3nc(C)cc(-c4cccs4)c3c2N)cc1OC | 10 | -10 | 73* | -132 | i | 108* | 73* | 78*
CC1=Nc2ccc(C)cc2/C1=C/c1c(N)n2nc(CC(=O)N3CCOCC3)sc2nc1=O | 3 | 1 | 35* | -13 | i | -2 | 24 | 36*
Cc1ccc(S(=O)(=O)N2CCCCC2CCNC(=O)C(=O)NCc2ccccc2)cc1 (stereo not given) | 6 | 2 | -3 | -1 | ? | -1 | nt | nt
CCCNc1ccc(C(=O)OCC)cc1[N+](=O)[O-] | -3 | 1 | 0 | 61* | i | -8 | nt | nt
Cc1cccc(C(=O)NC(=S)N2CCN(C)CC2)c1 | -1 | 1 | -5 | 22 | i | -1 | nt | nt
Cc1ccc(-n2c(=O)c3sccc3n(CC(=O)NCc3ccco3)c2=O)cc1 | 3 | 9 | -2 | 20 | i | 0 | nt | nt
CS(=O)(=O)N1CCN(c2ccccc2NC(=O)c2cc3ccccc3o2)CC1 | 4 | 0 | 5 | -9 | i | 0 | nt | nt
CCOC(=O)c1sc(=NC(=O)c2cccc(OC)c2)n(C)c1C | 5 | 4 | 64* | -10 | i | 4 | 5 | 5
